Our source for the max response, Potency and outcome values is PubChem BioAssay (Tox21).

“And” between values parts separate entries of the source, which are not always exact repeats. Equal entries are not always repeated. Records with an inconclusive call do not appear. A structure can be active in one record and inactive in another. The source made the active and inactive calls. Calls follow the shape of the dose curve; as a rule, active = well fitted curve in the direction sought with a large enough effect in the repeat runs; inconclusive = weak or mixed curves; inactive = no such curve, though single readings can be large; an effect the other way counts as inactive or inconclusive.

Experiment [1] can be described thus: qHTS RealTime-Glo MT Cell Viability Assay in HEK293 cells - 40 hour (AID 1224874). Also: nearly all actives have a fitted effect of over 50% in size. Also: potency is read from the fitted curve at half-maximal effect. Conditions: RealTime-Glo luminescence; max response: stronger effect = lower value. An outline of the steps: (§1)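 Luminescence readout at each listed time point; HEK293, 600 cells/well, RealTime-Glo MT reagent added with cells; compounds pinned (23 nL in DMSO) after 5 h at 37 C; continuous culture at 37 C.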

Experiment [2] in a line: A CellTox Green Cytotoxicity Assay to monitor cytotoxicity in HEK293 cells - 24 hour (AID 1224875). Also: series mostly up to about 77 µM; nearly all actives have a fitted effect of over 45% in size. An outline of the steps:
(§2)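 Read-out: fluorescence of a cell-impermeant cyanine dye staining DNA of dead cells, proportional to cytotoxicity. HEK293, 600 cells/well with reagent, compound (23 nL DMSO) added after 5 h; reads at 0, 8, 16, 24, 32, 40 h.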

Experiment [3] in a line: A CellTox Green Cytotoxicity Assay to monitor cytotoxicity in HepG2 cells - 16 hour (AID 1224876). Also: nearly all actives have a fitted effect of over 45% in size. The gist of the method: (§3)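 HepG2, 600 cells/well premixed w/ CellTox Green; 5 h settle, 37 C/5% CO2; pintool cpd add (DMSO); 37 C, 40 h; fluorescence read at 0, 8, 16, 24, 32, 40 h.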
Experiment [4] can be described thus: qHTS RealTime-Glo MT Cell Viability Assay in HepG2 cells - 32 hour (AID 1224877). Also: nearly all actives have a fitted effect of over 55% in size. The gist of the method:
(§4)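 Real-time, nonlytic viability: 600 HepG2 cells/well mixed with NanoLuc enzyme plus prosubstrate; 5 h settle, compound (DMSO) added by pintool; luminescence monitored over 40 h at 37 C.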

Experiment [5] can be described thus: A CellTox Green Cytotoxicity Assay to monitor cytotoxicity in HepG2 cells - 24 hour (AID 1224878). Also: nearly all actives have a fitted effect of over 45% in size. The gist of the method:
as §3

The nature of experiment [6]: qHTS RealTime-Glo MT Cell Viability Assay in HEK293 cells - 0 hour (AID 1224880). Also: top concentration of the series differs between compounds; nearly all actives have a fitted effect of over 45% in size. An outline of the steps: as §1
A short description of experiment [7]: A CellTox Green Cytotoxicity Assay to monitor cytotoxicity in HEK293 cells - 32 hour (AID 1224881). Also: nearly all actives have a fitted effect of over 40% in size. The gist of the method: as §2
The nature of experiment [8]: A CellTox Green Cytotoxicity Assay to monitor cytotoxicity in HepG2 cells - 0 hour (AID 1224882). Also: nearly all actives have a fitted effect of over 35% in size. An outline of the steps: as §3
A short description of experiment [9]: A CellTox Green Cytotoxicity Assay to monitor cytotoxicity in HepG2 cells - 32 hour (AID 1224883). Also: nearly all actives have a fitted effect of over 50% in size. The gist of the method:
as §3

The nature of experiment [10]: A CellTox Green Cytotoxicity Assay to monitor cytotoxicity in HEK293 cells - 8 hour (AID 1224884). Also: nearly all actives have a fitted effect of over 35% in size. Also: potency is read from the fitted curve at half-maximal effect. An outline of the steps: as §2
Experiment [11] is described as follows: qHTS RealTime-Glo MT Cell Viability Assay in HepG2 cells - 16 hour (AID 1224885). Also: nearly all actives have a fitted effect of over 50% in size. The gist of the method:
as §4

The nature of experiment [12]: qHTS RealTime-Glo MT Cell Viability Assay in HEK293 cells - 24 hour (AID 1224886). Also: nearly all actives have a fitted effect of over 50% in size. Also: potency is read from the fitted curve at half-maximal effect. An outline of the steps: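 Cells + reagent dispensed (600 cells/well, HEK293) → 5 h at 37 C/5% CO2 → 23 nL compound in DMSO pinned → 40 h at 37 C → luminescence read at 0, 8, 16, 24, 32, 40 h.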
Experiment [13] in a line: qHTS RealTime-Glo MT Cell Viability Assay in HEK293 cells - 8 hour (AID 1224887). The gist of the method: as §1
Experiment [14] is described as follows: qHTS RealTime-Glo MT Cell Viability Assay in HepG2 cells - 0 hour (AID 1224889). Also: nearly all actives have a fitted effect of over 50% in size. An outline of the steps:
as §4

Experiment [15] in a line: A CellTox Green Cytotoxicity Assay to monitor cytotoxicity in HepG2 cells - 8 hour (AID 1224890). Also: nearly all actives have a fitted effect of over 45% in size. The gist of the method:
as §3

The nature of experiment [16]: qHTS assay to identify small molecule antagonists of the estrogen receptor alpha (ER-alpha) signaling pathway using the BG1 cell line in the presence of 0.1 nM 17-beta-estradiol - cell viability counter screen (AID 1259241). Also: nearly all actives have a fitted effect of over 40% in size. The gist of the method:
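VM7Luc4E2, 4,000 cells/well, phenol red-free medium + 10% charcoal-stripped FBS; 24 hr plating; cpd + 0.1 nM E2 final, 22 hr 37C/5% CO2; CellTiter-Fluor 30 min, fluorescence.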

Experiment [17] is described as follows: qHTS assay to identify small molecule antagonists of the androgen receptor (AR) signaling pathway using the MDA cell line in the presence of 0.5 nM R1881 - cell viability counter screen (AID 1259242). Also: nearly all actives have a fitted effect of over 45% in size. An outline of the steps: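 Live-cell protease fluorescence, CellTiter-Fluor, 30 min at 37C. Cells: MDA-kb2, 3,000/well, preincubated 5 hr. Compounds plus 0.5 nM R1881 final, 16 hr, 37C, 0% CO2.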

Experiment [18] can be described thus: A CellTox Green Cytotoxicity Assay to monitor cytotoxicity in HepG2 cells - 40 hour (AID 1224879). Also: nearly all actives have a fitted effect of over 40% in size. Also: potency is read from the fitted curve at half-maximal effect. The gist of the method:
as §3

Experiment [19] can be described thus: A CellTox Green Cytotoxicity Assay to monitor cytotoxicity in HEK293 cells - 16 hour (AID 1224888). Also: nearly all actives have a fitted effect of over 35% in size. An outline of the steps:
as §2

Experiment [20] deals with Androgen receptor (Homo sapiens) (UniProt P10275). Nature of the experiment: qHTS assay to identify small molecule antagonists of the androgen receptor (AR) signaling pathway using the MDA cell line in the presence of 0.5 nM R1881 (AID 1259243). Also: nearly all actives have a fitted effect of over 50% in size. An outline of the steps:
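MDA-kb2, MMTV-luc (AR/GR elements); 3,000 cells/well; cpd + 0.5 nM R1881 final; 16 hr 37C, 0% CO2; ONE-Glo 30 min RT; luminescence.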
% is scaled to controls: 0 for no effect and ±100 for the full control effect.

Chain of Androgen receptor (Homo sapiens) (P10275 whole entry, looked up): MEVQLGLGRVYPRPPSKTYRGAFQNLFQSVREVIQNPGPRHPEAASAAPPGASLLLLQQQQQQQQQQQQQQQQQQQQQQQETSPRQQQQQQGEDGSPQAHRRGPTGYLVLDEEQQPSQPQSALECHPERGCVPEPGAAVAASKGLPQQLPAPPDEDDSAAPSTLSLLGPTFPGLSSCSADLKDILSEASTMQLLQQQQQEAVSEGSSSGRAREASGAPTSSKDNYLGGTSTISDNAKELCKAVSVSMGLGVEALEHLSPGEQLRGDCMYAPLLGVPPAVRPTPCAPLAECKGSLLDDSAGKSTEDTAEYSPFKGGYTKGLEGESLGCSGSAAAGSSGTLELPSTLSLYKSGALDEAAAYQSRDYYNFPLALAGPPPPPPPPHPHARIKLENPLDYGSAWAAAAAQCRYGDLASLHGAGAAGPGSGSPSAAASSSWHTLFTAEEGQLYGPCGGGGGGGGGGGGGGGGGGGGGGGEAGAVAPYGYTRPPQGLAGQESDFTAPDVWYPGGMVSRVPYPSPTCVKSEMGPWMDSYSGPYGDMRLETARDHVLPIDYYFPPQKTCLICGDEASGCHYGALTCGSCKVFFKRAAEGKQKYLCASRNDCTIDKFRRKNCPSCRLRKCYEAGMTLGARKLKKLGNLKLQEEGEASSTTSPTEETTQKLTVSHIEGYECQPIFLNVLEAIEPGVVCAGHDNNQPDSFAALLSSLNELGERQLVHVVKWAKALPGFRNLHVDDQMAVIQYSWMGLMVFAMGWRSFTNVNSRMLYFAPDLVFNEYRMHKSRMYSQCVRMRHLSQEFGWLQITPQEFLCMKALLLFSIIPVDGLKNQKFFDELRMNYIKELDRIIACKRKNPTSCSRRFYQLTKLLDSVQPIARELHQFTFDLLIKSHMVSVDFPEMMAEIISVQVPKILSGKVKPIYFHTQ

For the compound `Cc1cc(Cl)ccc1O`, the max response in [1] is 4.2% (inactive) and 2.39% (inactive). Moreover, the Potency entry in experiment [2], in experiment [3], in [5], in [7], in [8] and in [9] was “inactive” throughout. Besides, the Potency entry in [10], in experiment [12], in experiment [15] and in [16] was “inactive” throughout. The compound was classed as inactive in experiment [4], in [6], in experiment [11], in experiment [13], in experiment [14] and in [17].

Turning to `CC(C)(C)C(O)(CCc1ccc(Cl)cc1)Cn1cncn1` (stereo not drawn), the Potency is 44.2 µM (active) and 54.9 µM (active) in [1]; 49.6 µM (active) and 54.9 µM (active) in experiment [12]. In addition, the Potency entry in experiment [2], in [3], in experiment [7], in [8], in experiment [10] and in experiment [15] was “inactive” throughout. Besides, in [16], the Potency result was “inactive”. Moreover, the outcome in experiment [4], in [6], in experiment [11], in experiment [14] and in experiment [17] was inactive.

Take `CC(C)C1(C)N=C(c2nc3ccccc3cc2C(=O)O)NC1=O` (stereo not drawn): the max response in experiment [1] was 4.12% (inactive) and 2.1% (inactive). In addition, the Potency entry in [2], in experiment [5], in experiment [18], in [7], in experiment [8] and in experiment [9] was “inactive” each time. In addition, the Potency result in experiment [10], in experiment [12], in [19], in [15] and in experiment [16] was “inactive” throughout. Also, the result in experiment [4], in experiment [6], in experiment [11], in experiment [13], in [14] and in experiment [17] was inactive.

Regarding `O=c1[nH]c2ccccc2c(=O)o1`, the max response in experiment [1] is -0.172% (inactive). For the same compound, the Potency result in experiment [2], in experiment [5], in experiment [18], in experiment [7], in [8] and in experiment [9] was “inactive” throughout. Moreover, the Potency entry in [10], in experiment [12], in experiment [19], in [15] and in [16] was “inactive” in each case. For the same compound, the call in [4], in [6], in experiment [11], in experiment [13], in experiment [14] and in experiment [17] was inactive.

Take `c1ccc2c(c1)Oc1ccccc1O2`: in [1], the max response is 4.43% (inactive) and 0.097% (inactive). The Potency result in experiment [2], in [5], in experiment [7], in [8], in experiment [9] and in experiment [10] was “inactive” each time. Besides, the Potency entry in [12], in [19], in experiment [15] and in [16] was “inactive” throughout. For the same compound, the result in experiment [4], in experiment [6], in [11], in [13], in experiment [14] and in experiment [17] was inactive. In addition, the Potency in [18] was 30.5 µM (active) and inactive.

On to `CC(C)OC(=O)Nc1ccccc1`, for which the max response in experiment [1] is 1.67% (inactive) and 0.253% (inactive). Also, the Potency entry in [2], in experiment [5], in [18], in experiment [7], in [8] and in [9] was “inactive” in each case. Moreover, the Potency entry in experiment [10], in experiment [12], in experiment [19], in experiment [15] and in experiment [16] was “inactive” throughout. Besides, the outcome in [4], in [6], in experiment [11], in [13], in [14] and in [17] was inactive.

For `C=CC(N)=O`, the max response in [1] is 0.5% (inactive) and -10.4% (inactive). The Potency entry in [2], in [5], in experiment [18], in [7], in [8] and in experiment [9] was “inactive” each time. The Potency entry in experiment [10], in experiment [12], in experiment [19], in experiment [15] and in [16] was “inactive” each time. Also, the result in experiment [4], in [6], in experiment [11], in [13], in [14] and in experiment [17] was inactive.

As to `O=[N+]([O-])c1ccccc1`, the max response in experiment [1] is 6.12% (inactive) and 17.8% (inactive). For the same compound, the Potency entry in [2], in experiment [3], in experiment [5], in experiment [7], in experiment [8] and in experiment [9] was “inactive” each time. In addition, the Potency result in experiment [10], in experiment [12], in experiment [19], in experiment [15] and in experiment [16] was “inactive” throughout. For the same compound, the compound was classed as inactive in experiment [4], in experiment [6], in [11], in experiment [13], in [14] and in experiment [17].

For the compound `CN(N=O)c1ccccc1`, the max response in experiment [1] is 9.26% (inactive) and 4.33% (inactive). Moreover, the Potency entry in experiment [2], in [3], in [5], in experiment [7], in experiment [8] and in experiment [9] was “inactive” in each case. Moreover, the Potency entry in experiment [10], in [12], in experiment [15] and in experiment [16] was “inactive” throughout. In addition, the result in [4], in [6], in experiment [11], in experiment [13], in experiment [14] and in [17] was inactive.

Regarding `CCOP(=S)(OCC)Oc1cnc2ccccc2n1`, the max response in experiment [1] was 0.949% (inactive). Also, the Potency result in experiment [2], in experiment [3], in experiment [5], in [7], in [8] and in experiment [9] was “inactive” each time. Further, the Potency entry in [10], in experiment [12], in experiment [19], in experiment [15] and in [16] was “inactive” each time. Further, the compound was classed as inactive in [4], in experiment [6], in experiment [11], in experiment [13], in experiment [14] and in experiment [17].

With `COCCl`, the max response in [1] was -4.66% (inactive) and 2.93% (inactive). The Potency entry in experiment [2], in experiment [3], in experiment [5], in [18], in experiment [7] and in experiment [8] was “inactive” each time. Further, the Potency entry in experiment [9], in experiment [12], in experiment [15], in [16] and in experiment [20] was “inactive” throughout. In addition, the compound was called inactive in experiment [4], in experiment [6], in experiment [11], in experiment [13], in [14] and in experiment [17]. The Potency in experiment [10] is 22.7 µM (active) and inactive.

Take `CC(C)(Cl)Cl`: the max response in experiment [1] is 0.337% (inactive) and 2.87% (inactive). For the same compound, the Potency entry in experiment [2], in experiment [3], in experiment [5], in experiment [7], in experiment [8] and in experiment [9] was “inactive” throughout. The Potency result in experiment [10], in experiment [12], in experiment [15] and in [16] was “inactive” in each case. The compound was called inactive in experiment [4], in experiment [6], in experiment [11], in experiment [13], in [14] and in experiment [17].

In the case of `CC(Oc1ccc(Cl)cc1Cl)C(=O)O` (stereo not drawn), the max response in [1] was -2.47% (inactive). The Potency result in experiment [2], in experiment [3], in [5], in experiment [7], in experiment [8] and in experiment [9] was “inactive” each time. Moreover, the Potency entry in experiment [10], in [12], in experiment [19], in experiment [15] and in experiment [16] was “inactive” throughout. In addition, the outcome in experiment [4], in experiment [6], in [11], in experiment [13], in experiment [14] and in [17] was inactive.
